# Data published in PubChem BioAssay.
# The source made the active and inactive calls.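 Rule for the calls, unless noted: active = visual image review flags a hit and inhibition of aggregation exceeds 20%; inconclusive = visual hit but inhibition at or below 20%; inactive = no hit on visual image review.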
# Legend:
# [1] = inhibitors of TNFa-induced NFkB p65 translocation, primary screen, imaging, HUVEC, MLSMR starter and 10KST1 sets (AID 438;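 active = inhibition above 20% together with a positive visual image hit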;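 note: compound added about 3h40 before a 20 min TNFalpha stimulation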;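 for inhibition: signal is the nuclear over cytoplasmic p65 intensity ratio per well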); conditions: HUVEC TNFa-induced p65 nuclear translocation; cell count: measured here: nuclei count (cytotoxicity indicator), at 2.08 µM; inhibition: at 2 µM, stronger effect = higher value, 0% TNFa-plus-vehicle, 100% no-TNFa wells
# [2] = inhibitors of mutant huntingtin aggregation, primary screen, imaging, exon1htt(103Q)mCFP cells, high-content imaging (AID 483); conditions: exon1htt(103Q)mCFP cell line, aggregate imaging, at 2 µM; inhibition of aggregation: stronger effect = higher value; nuclei count: measured here: cell count, toxicity;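 note: compound exposure lasted 3 days before fixation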;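 for nuclei count: percent of the per-plate median nuclei count of sample wells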
# [3] = inhibitors of E-selectin induction by TNFa, primary screen, imaging, HUVEC, immunofluorescence, MLSMR starter and 10KST1 sets (AID 487;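 active = visually confirmed hit in the image check and inhibition above 20%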;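 for inhibition: signal is fraction of cell area covered by stained E-selectin grains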;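 for nuclei count: 100% = median nuclei count of all wells on the same plate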); conditions: HUVEC TNFalpha-induced E-selectin immunofluorescence imaging, at 2 µM; inhibition: stronger effect = higher value; nuclei count: measured here: cell number, toxicity
# [4] = biological target: Voltage-gated potassium channel subunit beta-2 (Rattus norvegicus) (UniProt P62483); assay: KvBeta enzyme negative modulators, primary screen, biochemical, NADPH fluorescence (AID 622;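 active = fluorescence slope higher than the sample average by over 3 SD, cut at about -0.22 in these data, passing the limit was not always enough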;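 note: slope of raw intensity against log time taken from 70 to 1610 s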); conditions: recombinant KvBeta, 4-cyanobenzaldehyde reduction, at 10 µM, stronger effect = higher value
# [5] = biological target: Voltage-gated potassium channel subunit beta-2 (Rattus norvegicus) (UniProt P62483); assay: KvBeta positive modulators, primary screen, biochemical, NADPH fluorescence (AID 623;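 active = NADPH fluorescence slope more negative than the mean of all samples by about 3 SD, 99.7% confidence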;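 note: fluorescence intensity change per second fitted from 20 to 320 s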); conditions: Recombinant KvBeta, NADPH fluorescence decrease slope, 10 min; at 10 µM; stronger effect = lower value
# [6] = biological target: Alpha-2C adrenergic receptor (Homo sapiens) (UniProt P18825); assay: modulators of alpha2C/GIRK thallium flux, primary screen, cell-based, HEK293 alpha2C/GIRK1/2 (AID 624;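 active = fluorescence slope after compound addition differing from the mean of all screened samples at 99.7% confidence, in either direction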;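 note: slope of fluorescence ratio to pre-addition baseline per second over 15 to 24 s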); conditions: thallium flux BTC fluorescence, at 10 µM, actives lie on both sides
# [7] = inhibitors of Sendai virus-induced IRF3 signaling, primary screen, TLR/RLR signaling modifier project, cell-based, Sendai virus stimulus, luciferase, 10K MLSCN set (AID 602276;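 active = inhibition at or above 50% at 10 µM; inactive = inhibition below 50%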;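 note: firefly luciferase from ISG56 promoter only with Renilla not read in this screen; 0% = Sendai virus plus DMSO and 100% = medium plus DMSO without virus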); conditions: HEK293 RL24 IRF3 luciferase reporter, at 10 µM, stronger effect = higher value
# [8] = inhibitors of poly I:C-induced TLR3 signaling, primary screen, cell-based, poly I:C stimulus, luciferase, 10K MLSCN set (AID 602277;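 active = inhibition of the reporter signal at or above 50%; inactive = inhibition below 50%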); conditions: HEK293-TLR3 RL24 IRF3 luciferase reporter, at 10 µM, stronger effect = higher value
# Voltage-gated potassium channel subunit beta-2 (Rattus norvegicus), sequence (P62483 whole entry, looked up): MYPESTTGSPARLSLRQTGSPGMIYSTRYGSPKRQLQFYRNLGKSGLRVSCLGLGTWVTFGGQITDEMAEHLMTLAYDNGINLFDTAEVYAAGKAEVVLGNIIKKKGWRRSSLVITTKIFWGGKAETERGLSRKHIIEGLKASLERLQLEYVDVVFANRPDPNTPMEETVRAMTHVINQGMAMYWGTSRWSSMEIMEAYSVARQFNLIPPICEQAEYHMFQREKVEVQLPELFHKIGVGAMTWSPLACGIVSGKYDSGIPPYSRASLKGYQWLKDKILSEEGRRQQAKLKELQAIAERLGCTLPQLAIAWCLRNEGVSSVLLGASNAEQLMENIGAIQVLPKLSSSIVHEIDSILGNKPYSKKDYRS
# Alpha-2C adrenergic receptor (Homo sapiens), sequence (P18825 whole entry, looked up): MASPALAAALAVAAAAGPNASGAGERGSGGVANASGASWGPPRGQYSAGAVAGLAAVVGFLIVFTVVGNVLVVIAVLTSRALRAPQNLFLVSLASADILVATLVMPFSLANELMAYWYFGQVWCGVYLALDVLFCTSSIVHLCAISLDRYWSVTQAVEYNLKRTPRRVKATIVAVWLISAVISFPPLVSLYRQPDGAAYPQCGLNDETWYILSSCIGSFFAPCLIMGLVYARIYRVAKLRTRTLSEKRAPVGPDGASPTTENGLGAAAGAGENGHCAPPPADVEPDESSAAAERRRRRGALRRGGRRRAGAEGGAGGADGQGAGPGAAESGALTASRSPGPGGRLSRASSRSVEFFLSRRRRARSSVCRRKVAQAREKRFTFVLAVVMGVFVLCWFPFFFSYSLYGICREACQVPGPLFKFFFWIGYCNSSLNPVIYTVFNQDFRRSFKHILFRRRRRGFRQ
smiles,measurement,setting,value
CCOC(=O)c1c(NC(=O)c2cccs2)sc(C)c1C,cell count,[1],396
same,inhibition,[1],-6% (inactive)
same,inhibition of aggregation,[2],-20% (inactive)
same,nuclei count,[2],102%
same,inhibition,[3],-107% (inactive)
same,nuclei count,[3],125%
same,fluorescence slope,[4],-0.307 (inactive)
same,NADPH fluorescence slope,[5],1.4e-05 (inactive)
same,slope,[6],0.00436 (inactive)
same,inhibition,[7],12.5% (inactive)
same,inhibition,[8],2.83% (inactive)
Cc1ccccc1-c1nc(CN2CCC(C(=O)NC3CCN(Cc4ccccc4)CC3)CC2)c(C)o1,cell count,[1],612
same,inhibition,[1],3.7% (inactive)
same,inhibition of aggregation,[2],-89.7% (inactive)
same,nuclei count,[2],107%
same,inhibition,[3],13% (inactive)
same,nuclei count,[3],108%
same,fluorescence slope,[4],-0.561 (inactive)
same,NADPH fluorescence slope,[5],-3e-05 (inactive)
same,slope,[6],0.0054 (inactive)
same,inhibition,[7],-19.2% (inactive)
same,inhibition,[8],78% (active)
CCCS(=O)(=O)N1CCN(Cc2ccc(OCc3ccccc3)c(OC)c2)CC1,cell count,[1],247
same,inhibition,[1],-5% (inactive)
same,inhibition of aggregation,[2],9.9% (inactive)
same,nuclei count,[2],79.6%
same,inhibition,[3],-25.9% (inactive)
same,nuclei count,[3],101%
same,fluorescence slope,[4],-0.549 (inactive)
same,NADPH fluorescence slope,[5],-4.2e-05 (inactive)
same,slope,[6],0.0062 (inactive)
same,inhibition,[7],-20.2% (inactive)
same,inhibition,[8],-19.3% (inactive)
CCN1CCN(C(=O)Cn2ncc3ccsc3c2=O)CC1,cell count,[1],697
same,inhibition,[1],-1.8% (inactive)
same,inhibition of aggregation,[2],27.4% (inactive)
same,nuclei count,[2],96.5%
same,inhibition,[3],-54.3% (inactive)
same,nuclei count,[3],120%
same,fluorescence slope,[4],-0.571 (inactive)
same,NADPH fluorescence slope,[5],-8e-06 (inactive)
same,slope,[6],0.00578 (inactive)
same,inhibition,[7],3.05% (inactive)
same,inhibition,[8],26.3% (inactive)
CC(=O)c1ccccc1OCCn1nnc(-c2ccc(C)cc2)n1,cell count,[1],556
same,inhibition,[1],-13.7% (inactive)
same,inhibition of aggregation,[2],-20.1% (inactive)
same,nuclei count,[2],106%
same,inhibition,[3],-24.2% (inactive)
same,nuclei count,[3],109%
same,fluorescence slope,[4],-0.487 (inactive)
same,NADPH fluorescence slope,[5],-5.6e-05 (inactive)
same,slope,[6],0.0055 (inactive)
same,inhibition,[7],12.9% (inactive)
same,inhibition,[8],14% (inactive)
COc1cccc(-c2cc(C(=O)NCc3ccc(Cl)cc3)no2)c1,cell count,[1],475
same,inhibition,[1],-3.9% (inactive)
same,inhibition of aggregation,[2],-3.3% (inactive)
same,nuclei count,[2],103%
same,inhibition,[3],13.3% (inactive)
same,nuclei count,[3],95.6%
same,fluorescence slope,[4],-0.474 (inactive)
same,NADPH fluorescence slope,[5],1.7e-05 (inactive)
same,slope,[6],0.00826 (inactive)
same,inhibition,[7],46% (inactive)
same,inhibition,[8],-11.6% (inactive)
CCC(C)NC(=O)c1ccccc1NC(=O)C(C)N(c1ccccc1)S(C)(=O)=O (centres undefined),cell count,[1],643
same,inhibition,[1],3.1% (inactive)
same,inhibition of aggregation,[2],5% (inactive)
same,nuclei count,[2],108%
same,inhibition,[3],-7% (inactive)
same,nuclei count,[3],99.9%
same,fluorescence slope,[4],-0.479 (inactive)
same,NADPH fluorescence slope,[5],8.2e-06 (inactive)
same,slope,[6],0.00595 (inactive)
same,inhibition,[7],5.01% (inactive)
same,inhibition,[8],28.8% (inactive)
COc1ccc(OCCOC(=O)c2cccs2)cc1,cell count,[1],367
same,inhibition,[1],14.9% (inactive)
same,inhibition of aggregation,[2],-30.1% (inactive)
same,nuclei count,[2],100%
same,inhibition,[3],-11.5% (inactive)
same,nuclei count,[3],112%
same,fluorescence slope,[4],-0.604 (inactive)
same,NADPH fluorescence slope,[5],7.3e-06 (inactive)
same,slope,[6],0.00778 (inactive)
same,inhibition,[7],-2.79% (inactive)
same,inhibition,[8],4.6% (inactive)
COc1cccc(/C=N/n2c(-c3ccco3)nc3ccccc3c2=O)c1,cell count,[1],692
same,inhibition,[1],-0.9% (inactive)
same,inhibition of aggregation,[2],-10.2% (inactive)
same,nuclei count,[2],74.5%
same,inhibition,[3],33.1% (inactive)
same,nuclei count,[3],105%
same,fluorescence slope,[4],-0.293 (inactive)
same,NADPH fluorescence slope,[5],-4.4e-05 (inactive)
same,slope,[6],0.00576 (inactive)
same,inhibition,[7],-12.1% (inactive)
same,inhibition,[8],-6.01% (inactive)
CCn1c(Cc2ccccc2)nnc1SCC(=O)Nc1ccc(N2CCOCC2)c(Cl)c1,cell count,[1],427
same,inhibition,[1],0.3% (inactive)
same,inhibition of aggregation,[2],-13.2% (inactive)
same,nuclei count,[2],108%
same,inhibition,[3],-56.2% (inactive)
same,nuclei count,[3],168%
same,fluorescence slope,[4],-0.441 (inactive)
same,NADPH fluorescence slope,[5],-6.7e-06 (inactive)
same,slope,[6],0.00559 (inactive)
same,inhibition,[7],14% (inactive)
same,inhibition,[8],5.26% (inactive)
Cc1nn(-c2ccc(F)cc2)c2sc(C(=O)N3CCCCCC3)cc12,cell count,[1],465
same,inhibition,[1],2% (inactive)
same,inhibition of aggregation,[2],1.2% (inactive)
same,nuclei count,[2],83.1%
same,inhibition,[3],-38.9% (inactive)
same,nuclei count,[3],113%
same,fluorescence slope,[4],-0.199 (inactive)
same,NADPH fluorescence slope,[5],-3.1e-05 (inactive)
same,slope,[6],0.00645 (inactive)
same,inhibition,[7],-4.92% (inactive)
same,inhibition,[8],-14.2% (inactive)
CC1CCCN(C(=O)c2cc(F)c(F)cc2Cl)C1 (centres undefined),cell count,[1],888
same,inhibition,[1],-1.3% (inactive)
same,inhibition of aggregation,[2],39.2% (inactive)
same,nuclei count,[2],88.6%
same,inhibition,[3],-25.2% (inactive)
same,nuclei count,[3],94%
same,fluorescence slope,[4],-0.617 (inactive)
same,NADPH fluorescence slope,[5],-3.8e-05 (inactive)
same,slope,[6],0.00409 (inactive)
same,inhibition,[7],2.92% (inactive)
same,inhibition,[8],7.68% (inactive)
CN(C)CCCn1c(N)c(C#N)c2nc(C#N)c(C#N)nc21,cell count,[1],735
same,inhibition,[1],-14.6% (inactive)
same,inhibition of aggregation,[2],0% (inactive)
same,nuclei count,[2],128%
same,inhibition,[3],-55.1% (inactive)
same,nuclei count,[3],106%
same,fluorescence slope,[4],-0.0856 (active)
same,NADPH fluorescence slope,[5],-1.8e-05 (inactive)
same,slope,[6],0.00617 (inactive)
same,inhibition,[7],48.9% (inactive)
same,inhibition,[8],79.3% (active)
c1ccc(Oc2ccc(-n3cnnn3)cc2)cc1,cell count,[1],254
same,inhibition,[1],1.5% (inactive)
same,inhibition of aggregation,[2],-1.2% (inactive)
same,nuclei count,[2],66%
same,inhibition,[3],-14% (inactive)
same,nuclei count,[3],106%
same,fluorescence slope,[4],-0.391 (inactive)
same,NADPH fluorescence slope,[5],9.8e-07 (inactive)
same,slope,[6],0.00429 (inactive)
same,inhibition,[7],-11.3% (inactive)
same,inhibition,[8],0.336% (inactive)
